SW480 rereplic = A quantitative high throughput screen for small molecules that induce DNA re-replication in SW480 colon adenocarcinoma cells; SW480 DNA re-replication, Hoechst DNA content imaging, 48 h; Potency, µM (top dose mostly 46.1 µM), without a hit: at the top dose re-replication activation, usual class: activators; 340,000 tested, 1.8% active; AID 624297, 2012; note: % of control where 0% means no effect; nearly all actives have a fitted effect of over 55% in size
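Treated cells incubate 48 hr (37 C, 5% CO2), are stained 40 min with Hoechst, and nuclear fluorescence is enumerated; a rise in nuclei with high DNA signal marks re-replication.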
KB-V1 cytotox = qHTS assay for MDR1-selective chemotherapeutics: Primary screen using the drug-selected MDR subline cells KB-V1. Potency, µM (titrated, usually from 46.1 µM), actives largely listed as cytotoxic. 400,000 tested, 3.4% active. KB-V1 MDR cells viability, CellTiter-Glo, 72 h; note: % is set by controls: 0 for no effect and ±100 for the full control effect; nearly all actives have a fitted effect of over 60% in size
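In this primary screen, KB-V1 cells overexpressing P-gp are incubated with library compounds (lowest to highest concentration) for 72 h at 37 degrees C before a luminescent ATP viability read.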
MCF10A rerep = A quantitative high throughput screen for small molecules that induce DNA re-replication in MCF 10a normal breast cells; Potency, µM (titrated, usually from 46.1 µM), for the others: top-dose activity, positive = re-replication, actives largely listed as activators; 350,000 tested, 2.9% active; AID 624296, 2012; MCF 10A DNA re-replication, Hoechst nuclear intensity, 48 h; note: % of control where 0% means no effect; nearly all actives have a fitted effect of over 50% in size
RGS4 inhibitor = Inhibitors of Regulator of G Protein Signaling (RGS) 4: qHTS; Regulator of G-protein signaling 4 (Homo sapiens), P49798; Transcreener GDP fluorescence polarization, RGS4-accelerated GTP hydrolysis; Potency, µM (doses to about 114 µM), inactives show top-dose activity change, negative = inhibition, most hits filed as inhibitors; 390,000 tested, 0.039% active; AID 504845, 2011; note: % is set by controls: 0 for no effect and ±100 for the full control effect; nearly all actives have a fitted effect of over 75% in size
Target sequence (P49798 whole entry, looked up): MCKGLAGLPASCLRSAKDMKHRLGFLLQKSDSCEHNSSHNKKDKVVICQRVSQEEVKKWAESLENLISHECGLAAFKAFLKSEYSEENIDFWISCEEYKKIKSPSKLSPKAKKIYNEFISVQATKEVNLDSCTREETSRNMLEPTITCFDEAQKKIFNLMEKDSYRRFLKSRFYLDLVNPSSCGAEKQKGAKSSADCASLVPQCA
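MLSMR compounds (23 nl, pin-transferred) preincubated 10 min at room temperature with a 500nM (2x) first reagent, then RGS4 at 900nM (2x) plus Transcreener GDP mix added; fluorescence polarization (620/688 nm) read before and after 90 min at 30 °C.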
PTAP TSG101 blk = qHTS Assay for Iinhibitors of HIV-1 Budding by Blocking the Interaction of PTAP/TSG101. Fluorescence polarization, FITC-PTAP peptide / Tsg101 binding. 340,000 tested, under 10 active. AID 493005, 2010. Potency, µM (titrated, usually from 115 µM), inactives show at the top dose activity change, negative = inhibition, actives largely listed as inhibitors; active = well fitted inhibition curve with a large enough effect in the main read-out, with a control signal flat, not every such curve was filed as active; inconclusive = small, poorly fitted or top-dose-only effect, or effect the other way, or a change in a side signal; inactive = no such curve, though single readings can be large or run the other way; note: % of control where 0% means no effect
Target sequence (Q99816 whole entry, looked up): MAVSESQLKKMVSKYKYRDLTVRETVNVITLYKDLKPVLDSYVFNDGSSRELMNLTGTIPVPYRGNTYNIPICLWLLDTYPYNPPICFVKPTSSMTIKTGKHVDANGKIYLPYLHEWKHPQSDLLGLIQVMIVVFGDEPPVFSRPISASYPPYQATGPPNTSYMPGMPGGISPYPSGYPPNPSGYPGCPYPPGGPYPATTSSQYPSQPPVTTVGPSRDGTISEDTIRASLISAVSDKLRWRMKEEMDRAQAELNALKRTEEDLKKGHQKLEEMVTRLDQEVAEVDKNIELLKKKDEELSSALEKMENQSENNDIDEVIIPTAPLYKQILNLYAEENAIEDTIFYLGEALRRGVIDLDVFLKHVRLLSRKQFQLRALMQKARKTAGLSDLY
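Steps: Tsg101 binding domain dispensed (10 uM final), compounds pinned in DMSO, FITC-labeled PTAP-motif peptide added (50 nM final); after 20 min binding at room temperature, polarization measured.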
KB-3-1 tox = qHTS assay for MDR1-selective chemotherapeutics: Primary screen using the parental adenocarcinoma cell KB-3-1; 400,000 tested, 1.4% active; Potency, µM (doses to about 46.1 µM), actives largely listed as cytotoxic; KB-3-1 viability, CellTiter-Glo ATP luminescence, 72 h; note: % is set by controls: 0 for no effect and ±100 for the full control effect; nearly all actives have a fitted effect of over 60% in size
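Viability of parental KB-3-1 cells, measured by CellTiter-Glo luminescence, followed a 72 h incubation at 37 °C with pinned compounds in phenol-red-free DMEM containing 10% FBS.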
* = called active by the depositor; i = inactive; ? = inconclusive; . = no result shown; ! = not confirmed by another sample; [ ] = another dose, or the depositor's remark. Sampled rows, rich in hits. Any-hit rate of the full collection: about 6.6%. Unless noted, calls come from the whole dose curve; as a rule, active = well fitted curve in the direction sought with a large enough effect; inconclusive = small, poorly fitted or top-dose-only effect, or another doubt; inactive = no such curve, though single readings can be large; an effect the other way counts as inactive or inconclusive. Potency is the fitted concentration of half-maximal effect.

SMILES | SW480 rereplic | KB-V1 cytotox | MCF10A rerep | RGS4 inhibitor | PTAP TSG101 blk | KB-3-1 tox
CC(=O)c1c(C)[nH]c(C(=O)COC(=O)CCSc2ccccc2)c1C | -5% | ? | -3% | -6% | -7% | i
COc1ccccc1-c1cc(C(F)(F)F)nc(S(=O)(=O)CCCC(=O)Nc2ccccc2F)n1 | . | . | . | -13% | . | .
c1nc(NCc2ccc3c(c2)OCO3)c2[nH]cnc2n1 | . | i | . | -15% | . | i
COc1ccc(-n2nc(C(=O)c3cccs3)cc(-c3nc4ccccc4[nH]3)c2=N)cc1 | ? | 16µM* | 7% | 13% | 2% | ?
Cc1c(Cl)cccc1NC(=O)c1oc2ccc(S(=O)(=O)N3CCCCCC3)cc2c1C | . | i | . | 34% | . | i
Cc1nc(N/N=C/c2ccc(O)cc2O)cc(N2CCOCC2)n1 | ? | ? | ? | -5% | -3% | ?
Cc1ccc(/C=C(\NC(=O)c2ccccc2)C(=O)OCc2ccccc2)cc1 | 3% | 16µM* | 3% | -27% | -6% | i
CC(=O)c1sc(N/N=C/c2cccc(O)c2)nc1C | -9% | i | 12% | 7% | -9% | i
Cc1cccc(NC(=O)COc2cccc3c2CCN(Cc2ccccc2)C3=O)c1C | 0% | 9.2µM* | -4% | -13% | -4% | i
NC(C(=O)O)C(CC(=O)O)c1ccc(Cl)cc1 (stereo not given) | . | . | . | i | . | .
CCn1c(-c2nonc2NC(=O)c2ccccc2)nc2ccccc21 | -3% | ? | 9% | -37% | -6% | i
CCn1nc(C)c2c(-c3ccccc3)cc(=O)n(C(C)C(=O)NCc3ccccc3OC)c21 (stereo not given) | . | i | . | -17% | . | i
Cc1nnc(NC(=O)c2nc(S(=O)(=O)Cc3ccccc3)ncc2Cl)s1 | 1% | ? | ? | ? | 4% | 10µM*!
CCCn1c2ccccc2c2cnn(CC(=O)Nc3ccccc3OC)c(=O)c21 | . | . | . | 8% | . | .
CC(C)[C@@H]1Cc2[nH]c(=S)[nH]c(=O)c2[C@H](C)O1 | . | 5.8µM* | . | . | . | 8.2µM*
CC(C)=CCc1cc([C@@H]2COc3c(ccc4c3C=CC(C)(C)O4)C2)c(O)cc1O | 5% | i | 5.2µM* | 1% | -6% | i
CN1CCN(S(=O)(=O)c2ccc(NC(=O)c3ccccc3Cl)cc2)CC1 | 2% | i | -21% | 13% | -2% | i
O=C(NC1CCCCC1)C(C1CC1)n1c(=O)c(-c2cc3ccccc3[nH]2)nc2ccccc21 (stereo not given) | . | 23µM* | . | . | . | ?
Cc1cccc(NC(=O)/C(C#N)=C/c2ccc(Cl)cc2)n1 | 2% | i | 23% | -11% | -1% | i
CCCCCCC(O)(c1ccc(OC)cc1)C(CN1CCOCC1)c1ccccc1 (stereo not given) | ? | ? | ? | 21% | -8% | 18µM*
COc1ccc(CNCc2cc3c(C(C)(C)C)nn(-c4ccccc4)c3[nH]c2=O)cc1 | -3% | ? | 8% | 5% | 1% | i
O=C(Nc1cc(C(F)(F)F)ccc1-n1cncn1)c1ccc([N+](=O)[O-])o1 | 9.2µM* | ? | ? | 3% | -1% | 21µM*
Cn1c(-c2ccccc2)c(C#Cc2ccc(N)cc2)c2ccccc21 | 9.2µM* | i | 12µM* | -2% | -1% | i
COc1cc(NC(=O)c2cc3cc4ccc(OC)c(Cl)c4nc3s2)cc(OC)c1 | . | i | . | -28% | . | i
COC(=O)[C@@H]1[C@H]2SC(C)(C)[C@H](C(=O)OC)N2C(=O)N1Cc1cc2ccccc2n1S(=O)(=O)c1ccccc1 | . | i | . | . | . | i
SMILES | SW480 rereplic | KB-V1 cytotox | MCF10A rerep | RGS4 inhibitor | PTAP TSG101 blk | KB-3-1 tox
Cc1nc(N2CCN(Cc3ccc4c(c3)OCO4)CC2)c2oc3ccccc3c2n1 | ? | ? | 12µM* | -13% | 0% | ?
CCOc1ccc2nc(NCCCNC(=O)c3cc(OC)c(OC)c(OC)c3)c(C#N)cc2c1 | 10µM* | i | ? | -7%[56.9 µM] | -11% | i
Cc1nc(N)c(C#N)c(-c2ccccc2)c1C | -4% | i | -2% | 1% | -3% | i
COc1cccc(S(=O)(=O)N2CCN(c3nc(-c4cccs4)nc4ccccc34)CC2)c1 | . | . | . | 7% | . | .
CCN=C1S/C(=C\c2cc(OCC)c(O)cc2Br)C(=O)N1CC | ? | i | 18µM* | -15% | -2% | ?
O=C(CSCC(=O)NN=Cc1ccccc1O)NN=Cc1ccccc1O | ? | . | 15µM* | -13% | 0% | .
COC(=O)Nc1ccc(S(=O)(=O)NNC(=O)c2c(O)c3ccccc3[nH]c2=O)cc1 | ? | i | 21µM* | -8% | 1% | i
CCOC(=O)c1c(C)n(-c2ccccc2)c2ccc(OC(=O)c3cc(OC)cc(OC)c3)cc12 | . | i | . | 3% | . | i
Cc1ccc(NC(=O)c2oc3ccccc3c2NC(=O)c2ccc(F)c(F)c2)cc1 | . | i | . | -5% | . | i
COc1ccc(C#Cc2cnc(Cl)c3cncnc23)cc1OC | . | . | . | -39% | . | .
CCc1nn2c(=O)cc(COC(=O)c3cccc(NC(=O)COc4ccccc4F)c3)nc2s1 | . | . | . | -37% | . | .
COc1ccccc1NC(=O)Nc1nnc(C(C)c2ccccc2)s1 (stereo not given) | ? | i | 23µM* | 18% | -6% | i
COc1ccc(OC)c(C2CC(=O)c3c([nH]c(C(=O)OC(C)C)c3C)C2)c1 (stereo not given) | 3.7µM* | 0.52µM* | ? | -13% | 1% | 0.46µM*
O=C(NCC(=O)N1CC=C(c2ccccc2)CC1)c1ccc(OC(F)F)cc1 | ? | 13µM* | 8.2µM* | -2% | 4% | ?
Cc1ccc2[nH]c(=O)c(CN(Cc3ccco3)C(=O)c3ccncc3)cc2c1 | ? | ? | ? | -28% | -5% | 12µM*
